Data from the supplement of paper PMC6555819.

System: PPARg:RXRa 30nM:10nM, anti-RXR (NR concentration 30 nM, RXRa partner concentration 10 nM)
Test: PBM binding z-score (relative to random genomic background probes); higher = stronger binding; sequences stand for … in GC…GCGATTGACAGCGTAGAATGAAGG
How it was run: (§1)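 Binding buffer was PBS pH 7.4 with 2% milk, 0.02% Triton X-100, 1 mM DTT, 0.2 mg/mL BSA and 0.4 mg/ml salmon testes DNA. In it, ligand-free nuclear receptor dimers were incubated 1 h on custom Agilent 4×180K protein-binding microarrays carrying double-stranded probes. Antibodies against each partner (one per run) detected binding, and z-scores were calculated against random background probes after regression normalization of scanned fluorescence.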

Row | Sequence | PBM binding z-score
1 | TAGCCTAGGTCATGGGCCAGTAGACCACGCGAAC | 1.03
2 | ATCGAAAGGTCGAGGTGATTATAGAGAAAGGGAA | 1.31
3 | CTCGAAAGGTCGGTAGAGGTGAGTATACGGATAA | 0.538
4 | CCTAGTAGGCCAGGGTCACTCAAGCATTTCGCTT | 1.36
5 | CCTTACGGGTCACTCCAGGCTATAGCATCGGAGT | 0.716
6 | CGAACTAGGTCAAGGTCAGTGAATCTCCGCACGC | 4.44
7 | AGAACGAGGGCACGCTGAGTTCATAGCAGAGTAG | 0.373
8 | GCCACTGGGGCATCAGCAGGTTACCATAACTTAA | 0.184
9 | ACTAGTTGGTCAGCTGAGATCACACACAATTCGG | 0.202
10 | ATTTACGGGTCAACGAGGTTATAGCACGCGTATA | 3.27
11 | TAGCCTAGGTCATTGGGCAAGTATAGTACGCATC | 0.725
12 | TCTCGGAGTACACGAAGGTCAGAGCTTTCCAGAG | 1.91
13 | AGAACGAGGGCACGGTGAGTTGATAGCAGAGTAG | 0.933
14 | TCAAGCAGGCCAGAGGGTCACTCAAGAGGTACGG | 2.51
15 | CAAACTAGGTCACAGAGGCCAAAGTCCGTGCGTA | 5.35
16 | CGTCAAAGTACAACTAAGGTAACGTAAAGCACGC | 0.132
17 | TCTTGTAGATCAAGCAGGTTAAGAAAGCCTGAGT | 2.46
18 | TCATATAGGTAATACAGGTAAAAGTCGGCATCTA | 4.14
19 | AATACAGGGTCACTAGGCCAGAATAGGTACGAAT | 2.7
20 | CGAACTAGGTCATTGACAGGAGAGTGAATAGTAA | 3.96

Row | Sequence | PBM binding z-score
21 | ATATGTAGGTTGTCGGGTCATTCAGTTTGCGCAT | 1.09
22 | TAGCCTGGGTCATGGGCCAGTATACCACGCGAAC | 1.09
23 | CGTCCAAGGTCAAGGGTCAGTGAAGAGATGACGG | 6.12
24 | ATCGAAAGATCGACGAGGTGAGTATACACCGTTT | 0.289
25 | TCTTGTAGATCAAGCAGGTTAAGATAGCCTGAGT | 2.75
26 | GCTACTAGTTGAAAGGGCAACCGAATGATTCTCG | 3.07
27 | TCCGACAGGTGAAGGTAACTCAGGTACGCAGTCG | 2.1
28 | ATGTGTAGGTTAGCTGGGGTCATTCAGACTAGGC | 1.16
29 | TATACAGGGTCAATGGCCAGAGTACGAATGTCGA | 2.12
30 | CGTCAAAGTTCAATGTAACGTAACAGAAAGCAGC | 1.83
31 | ATATGTAGGTTACATCCGGGTCGTTCAGGCTATG | 1.66
32 | CCCTACGGGTCACTGACAGGTTATAGCATTTGGA | 0.787
33 | AGTCAAAGTTCATCTAGGTAACGCAAGATATGCT | 3.58
34 | CGTCCAAGATCAATGCTAGGTCAGTGAAAGCATT | -0.166
35 | TAGCCTAGGTCATTCAGGAGCCAGTATAGAAAGC | 0.638
36 | CCTGCTAGGTCAATGTTCAGCTAAAGCAGCTCGC | 0.934
37 | TCCAGTAGGTTAGGGGCATTCAGAATGGCGTCGA | 2.86
38 | TCGCGGAGGACACGAAGGTCAGAGCTTTCCAGAG | 0.607
39 | CGAAGTAGGTCATCCAGGACAGTGAATACATTGA | 4.99

System: PPARg:RXRa 90nM:30nM, anti-RXR (NR concentration 90 nM, RXRa partner concentration 30 nM)
Test: as above
How it was run: as §1

Row | Sequence | PBM binding z-score
40 | TAGCCTAGGTCATGGGCCAGTAGACCACGCGAAC | 3.07
41 | ATCGAAAGGTCGAGGTGATTATAGAGAAAGGGAA | 2.75
42 | CTCGAAAGGTCGGTAGAGGTGAGTATACGGATAA | 0.994
43 | CCTAGTAGGCCAGGGTCACTCAAGCATTTCGCTT | 3.22
44 | CCTTACGGGTCACTCCAGGCTATAGCATCGGAGT | 1.9
45 | CGAACTAGGTCAAGGTCAGTGAATCTCCGCACGC | 7.24
46 | AGAACGAGGGCACGCTGAGTTCATAGCAGAGTAG | 1.47
47 | GCCACTGGGGCATCAGCAGGTTACCATAACTTAA | 0.914
48 | ACTAGTTGGTCAGCTGAGATCACACACAATTCGG | 0.195
49 | ATTTACGGGTCAACGAGGTTATAGCACGCGTATA | 5.21
50 | TAGCCTAGGTCATTGGGCAAGTATAGTACGCATC | 1.95
51 | TCTCGGAGTACACGAAGGTCAGAGCTTTCCAGAG | 1.7
52 | AGAACGAGGGCACGGTGAGTTGATAGCAGAGTAG | 1.2
53 | TCAAGCAGGCCAGAGGGTCACTCAAGAGGTACGG | 2.67
54 | CAAACTAGGTCACAGAGGCCAAAGTCCGTGCGTA | 7.09
55 | CGTCAAAGTACAACTAAGGTAACGTAAAGCACGC | 0.467
56 | TCTTGTAGATCAAGCAGGTTAAGAAAGCCTGAGT | 1.7
57 | TCATATAGGTAATACAGGTAAAAGTCGGCATCTA | 3.49
58 | AATACAGGGTCACTAGGCCAGAATAGGTACGAAT | 5.33
59 | CGAACTAGGTCATTGACAGGAGAGTGAATAGTAA | 5.77

Row | Sequence | PBM binding z-score
60 | ATATGTAGGTTGTCGGGTCATTCAGTTTGCGCAT | 2.63
61 | TAGCCTGGGTCATGGGCCAGTATACCACGCGAAC | 2.53
62 | CGTCCAAGGTCAAGGGTCAGTGAAGAGATGACGG | 7.94
63 | ATCGAAAGATCGACGAGGTGAGTATACACCGTTT | 0.00942
64 | TCTTGTAGATCAAGCAGGTTAAGATAGCCTGAGT | 2.18
65 | GCTACTAGTTGAAAGGGCAACCGAATGATTCTCG | 5.08
66 | TCCGACAGGTGAAGGTAACTCAGGTACGCAGTCG | 1.34
67 | ATGTGTAGGTTAGCTGGGGTCATTCAGACTAGGC | 2.54
68 | TATACAGGGTCAATGGCCAGAGTACGAATGTCGA | 3.87
69 | CGTCAAAGTTCAATGTAACGTAACAGAAAGCAGC | 3.34
70 | ATATGTAGGTTACATCCGGGTCGTTCAGGCTATG | 3.49
71 | CCCTACGGGTCACTGACAGGTTATAGCATTTGGA | 2.43
72 | AGTCAAAGTTCATCTAGGTAACGCAAGATATGCT | 5.58
73 | CGTCCAAGATCAATGCTAGGTCAGTGAAAGCATT | -0.214
74 | TAGCCTAGGTCATTCAGGAGCCAGTATAGAAAGC | 1.63
75 | CCTGCTAGGTCAATGTTCAGCTAAAGCAGCTCGC | 2.93
76 | TCCAGTAGGTTAGGGGCATTCAGAATGGCGTCGA | 3.05
77 | TCGCGGAGGACACGAAGGTCAGAGCTTTCCAGAG | 0.901
78 | CGAAGTAGGTCATCCAGGACAGTGAATACATTGA | 6.9
